Data from ChEMBL document CHEMBL3988442, “University of Dundee, Small-Polar-MMV Screening Library” (2021).
In all, about 48,000 compounds went through this assay and about 13,000 (27%) showed an effect of 50% or more. This is one part of the list.

test system: Wolbachia pipientis; test: Anti-Wolbachia Cell-Based Screen; assay type: functional; design: scale not given: in the data most compounds retested in dose-response had high values; details: 5 µM

SMILES	Percent Effect
COc1ccc(C(=O)NC2CC2)c(OC2CCN(C3CCC3)CC2)c1	0.9223%
CC(C)n1cnc(-c2nc(C(=O)N3CCN(C)CC3)c3ccccn23)c1	2.747%
CN1CCCN(c2nc(C3CC3)ns2)CC1	-64.99%
CCS(=O)(=O)N1C[C@H]2CN(Cc3ccc(OC)cc3)C(=O)[C@H]2C1	106.9%
Cc1nnc(CCNC(=O)[C@H]2CNC[C@@H](C(=O)N3CCCC3)C2)s1	111.1%
O=C(O)C(F)(F)F.O=S(=O)(C1CC1)N1CC[C@@H]2[C@@H]1CCN2Cc1cccs1	10.91%
CO[C@@H]1CC[C@H]2[C@H]1OCCN2S(=O)(=O)c1cn(C)cn1	-3.329%
O=C(O)C(F)(F)F.O=C(c1ccco1)N1C[C@H]2CCCN(CC3CCOCC3)[C@H]2C1	-19.49%
CCCN1CCc2nc(SCc3ccc(F)cc3)[nH]c(=O)c2C1	101.4%
CC(C)(CNC(=O)c1ccco1)NC(=O)OC(C)(C)C	-7.413%
Fc1cccc(-n2ccc(CN3CCCCC3Cn3cncn3)n2)c1 (stereo unspecified)	-7.7%
CN1CC2(CCN(C(=O)C3CCC3)CC2)COc2ccccc2S1(=O)=O	97.81%
CCc1ccccc1OCC(=O)Nc1ccnc(OCCN(C)C)c1	4.07%
O=C(NCCCOc1cccnc1)c1cn(CCc2ccccc2)nn1	-0.6541%
Cc1cc(CN(C)C(=O)NC2CCN(Cc3ccccc3)C2)no1 (stereo unspecified)	-11.75%
COc1cc(CNC2CCc3nc(C(C)C)nn3C2)cc2c1OCO2 (stereo unspecified)	-4.906%
Cc1n[nH]c(NC(=O)c2ccc(COCC(F)(F)F)cc2)c1C	90.05%
COc1cccc(Cl)c1-c1cc(CN)ccc1F	-5.951%
CCOCCn1c(=O)[nH]c2cc(C(=O)N(C)Cc3ccno3)ccc21	10.95%
CC(Cn1ccnc1)NC(=O)NCCc1ccccn1 (stereo unspecified)	-12.71%
Cc1ccsc1C(=O)N1CCCn2c(nc(CN(C)C)cc2=O)C1.O=C(O)C(F)(F)F	-10.18%
O=C(Cc1cccs1)N1CCCCC1c1ccn2ccnc2n1 (stereo unspecified)	83.71%

SMILES	Percent Effect
CCCOCC(=O)N1CCC2(CC1)c1nc[nH]c1CCN2S(C)(=O)=O	-9.401%
CN(Cc1ccsc1)C(=O)c1n[nH]c(N)c1-c1ccccc1	96.05%
Cc1occc1C(=O)NCC(=O)N1CCC(COc2ccccc2)CC1	1.262%
O=C(CCN1CCCC1=O)NCc1cccnc1Oc1ccccc1	-4.21%
Cc1nn(C2CCCC2)c2nc(C(C)(C)CN3CCN(C)CC3)[nH]c12	98.14%
Cc1cc(C(F)(F)F)nn1CCNC(=O)C(C)n1ccnc1C(C)C (stereo unspecified)	0.9025%
COC(=O)Cc1cccc(NC(=O)Cc2cc(C)[nH]n2)c1	1.53%
CC(C)C(=O)N1CCCC([C@@H]2C[C@H](C(F)F)n3ncnc3N2)C1 (stereo partly specified)	140.3%
CS(=O)(=O)CCNC(=O)NCCc1cc2ccccc2o1	-10.03%
O=C(COCC1CC1)N1CCCC1c1nc(-c2ccccc2F)c[nH]1 (stereo unspecified)	4.201%
CCCC(C#N)NC(=O)CCCOc1cccc(F)c1 (stereo unspecified)	-0.6223%
Cc1nn(C)c2cn(C(C)C(=O)NCc3cccnc3)nc12 (stereo unspecified)	6.41%
Cc1ccc(-c2noc([C@@H]3C[C@H](NC(=O)NC(C)C)CN3C)n2)cc1	-7.192%
CCn1cc(S(=O)(=O)N2CCCCCC2c2cc(C)no2)cn1 (stereo unspecified)	176.5%
O=C(C(NCc1cccc(F)c1F)c1ccccc1)N1CCOCC1 (stereo unspecified)	-0.9973%
O=C(O)c1cccnc1N1CCN(Cc2ccc(F)cc2)C(CCO)C1 (stereo unspecified)	-1.62%
O=C(Nc1ccc(Cl)cn1)C1CCCN(Cc2ccccn2)C1 (stereo unspecified)	22.45%
O=C(CCc1ccsc1)NCC1CCN(Cc2cccs2)CC1	-16.57%
Cc1ccc2nc(CSCC(=O)Nc3nnc(C(C)C)s3)cc(=O)n2c1	91.49%
O=C(CO)N1CCC(F)(F)C2(CCN(c3ccccc3)C2)C1.O=C(O)C(F)(F)F (stereo unspecified)	5.936%
CC(C)N(CCO)C(=O)C1CCC(=O)N(Cc2ccc(Cl)cc2)C1 (stereo unspecified)	0.7255%
Clc1cc(CN2CCCC(Cn3cncn3)C2)c2ncccc2c1 (stereo unspecified)	-5.34%

SMILES	Percent Effect
COCC1CN(Cc2cccnc2OC)Cc2cnn(C)c21 (stereo unspecified)	-15.02%
CCS(=O)(=O)N1CCCC(Cc2cnccn2)C1 (stereo unspecified)	118.2%
O=C(COCC(F)(F)C(F)F)N1CCC(c2ncc[nH]2)CC1	-1.399%
CCS(=O)(=O)N(C)C1CCN(C(=O)c2ccc(C)c(C)c2)CC1	-2.68%
O=C(NC[C@@H]1CCCO1)c1ccc(S(=O)(=O)N[C@@H]2CCNC2)cc1	-1.141%
CC(C)NC(=O)[C@H]1C[C@@H]2CN(C(=O)NC(C)C)C[C@H]1O2	-20.07%
Cc1[nH]ccc1C(=O)N[C@H]1CN(CCO)C[C@@H]1C1CC1	-10.03%
Cc1cc(N2CCC(N3CCOCC3)C2)n2nc(C)c(C)c2n1 (stereo unspecified)	-1.501%
Cc1nnn2c1COCC(CNC(=O)c1ccc3[nH]ccc3c1)C2 (stereo unspecified)	13.15%
Cc1ccc(NC2CCN(C(=O)c3cccc(F)c3F)CC2)nn1	-1.212%
Cn1cc(S(=O)(=O)NC(=O)C2(c3ccccc3)CCC2)cn1	-6.386%
O=C(Nc1cnn(CC(=O)N2CCCO2)c1)c1ccccc1	1.203%
O=C(c1ccc2nccn2c1)N1CCCC1c1noc(C2CC2)n1 (stereo unspecified)	1.976%
Cc1nn(C)c(C)c1CNCc1ccnc(N2CCOCC2)c1	7.637%
O=C(OCc1ccccc1)N1CC[C@H]2CC(CO)O[C@@H]2C1 (stereo partly specified)	-8.669%
CC(=O)Nc1nc(C(=O)NC(C)c2ccc(F)cc2)cs1 (stereo unspecified)	33.73%
O=C(C1CNCCO1)N1CCCC(c2ccccc2)(c2ccccc2)C1 (stereo unspecified)	-4.785%
COCCNC(=O)[C@H]1C[C@@H]2CCN(c3ccccc3)C[C@H]2O1.O=C(O)C(F)(F)F	88.58%
CS(=O)(=O)NCc1cccc(COC2CCCCC2)c1	112.9%
O=C(c1nc(N2CCCC2)ncc1Cl)N1CCN(Cc2ccsc2)CC1	11.05%
O=C(O)C(c1ccc2c(c1)OCCO2)N1CCSCC1 (stereo unspecified)	3.219%
CC(C)n1cc(C(=O)NCCc2cn3ccsc3n2)cn1	-2.025%
